Screening results deposited in PubChem BioAssay by National Center for Advancing Translational Sciences (NCATS).
AmpC nodet inh: inhibitors of E. coli AmpC beta-lactamase without detergent; Potency, µM (titrated, usually from 28.7 µM), for the others: at the highest dose activity change, negative = inhibition; hit rate 1.8% among 71,000; P00811; AmpC nitrocefin hydrolysis, absorbance 480 nm, no detergent; note: % of control where 0% means no effect
Target sequence (P00811 whole entry, looked up): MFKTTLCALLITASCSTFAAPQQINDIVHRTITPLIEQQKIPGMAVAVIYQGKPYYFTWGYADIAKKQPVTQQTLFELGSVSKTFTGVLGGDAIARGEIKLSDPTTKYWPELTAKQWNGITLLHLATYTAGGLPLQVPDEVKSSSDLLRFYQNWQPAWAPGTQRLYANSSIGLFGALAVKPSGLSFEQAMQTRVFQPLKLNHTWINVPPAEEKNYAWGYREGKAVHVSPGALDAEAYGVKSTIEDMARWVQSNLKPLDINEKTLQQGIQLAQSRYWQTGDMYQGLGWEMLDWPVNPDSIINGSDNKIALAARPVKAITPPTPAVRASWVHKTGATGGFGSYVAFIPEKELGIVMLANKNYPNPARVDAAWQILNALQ
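AmpC in 20 mM phosphate buffer pH 7.0 was preincubated 15 min at room temperature with compounds. Nitrocefin (800 uM stock) was then added and hydrolysis followed at 480 nm every 20 s for 4 min.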
Anthrax LT inh: inhibitors of anthrax lethal toxin internalization; Cells, anthrax lethal toxin internalization, FRET ratio (460/530); Potency, µM (series often up to 40 µM), for inactives: at the highest dose activity change, negative = inhibition, hits mostly inhibitors; hit rate 0.67% among 70,000; note: % is set by controls: 0 for no effect and ±100 for the full control effect; nearly all actives have a fitted effect of over 50% in size
SmPrx2 inh: blocks S. mansoni peroxiredoxin 2 enzymatic activity | S. mansoni Prx2 activity coupled to TGR/GSH (TGR is thioredoxin glutathione reductase), NADPH fluorescence loss, qHTS | Potency, µM | hit rate 0.07% among 65,000
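Activity is read as the drop in NADPH fluorescence (365/450 nm), recorded every 30 sec for 8 min after H2O2 addition. Prx2 is coupled to TGR-driven NADPH oxidation through glutathione, in phosphate buffer pH 7.4.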
AmpC det inh: inhibitors of E. coli AmpC beta-lactamase with detergent; P00811; Potency, µM (titrated, usually from 28.7 µM), inactives show at the top dose activity change, negative = inhibition; AID 584; hit rate 0.09% among 71,000; purified AmpC, nitrocefin hydrolysis with detergent; active = well fitted curve in the direction sought with a large enough effect; inconclusive = small, poorly fitted or top-dose-only effect; note: % is set by controls: 0 for no effect and ±100 for the full control effect
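E. coli AmpC (5.3 nM) in 20 mM phosphate pH 7.0 with 0.01% Triton X-100, preincubated 15 min RT with compound; nitrocefin (2 uL of 800 uM stock) hydrolysis followed by 480 nm absorbance every 20 s over 4 min.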
* hit, by the source's call; ? = inconclusive; . = no result shown; [ ] = dose if it differs, or a comment. In the library only some 2.4% were active in any assay of this set; here they are far more common. Unless noted, calls come from the whole dose curve. Potency is the fitted concentration of half-maximal effect.

SMILES	AmpC nodet inh	Anthrax LT inh	SmPrx2 inh	AmpC det inh
CC(C)(C)OC(=O)N1CCC(C(N)=O)CC1	3.98µM*[single pt active]	-13.2%	>57	12.2%
Fc1ccc(C(OCCN2CCN(CCCc3ccccc3)CC2)c2ccc(F)cc2)cc1	12.7%	?	>57	-6.1%
CC1=C(C(=O)NC2CCCCC2C)C2(CCC(C)CC2)OC1=O (configuration not stated)	23.6%	-16.6%	>57	2.5%
C=CCCC/C=C(/C)C(OCc1ccc(OC)cc1)C(CC/C=C(\C)C(N)=O)OC (configuration not stated)	.	2.6%[8 µM]	.	.
Cc1ccc(N2C(=O)c3ccccc3C2Nc2ccccc2F)nc1 (configuration not stated)	3.98µM*[single pt active]	?	>57	10.2%
O=c1[nH]c2c(s1)C(c1ccccc1)C1C3CCC(C3)C1S2 (configuration not stated)	1.58µM*	?	>57	9.1%
O=C1C[C@H]2C(=O)[C@@H]1[C@@H](C(=O)O)[C@H]2C(=O)O	6.5%[5.75 µM]	-0.2%[8 µM]	>57	5.8%[5.75 µM]
CCOC(=O)C1CCCN(c2c(NCCN(C)Cc3ccccc3)c(=O)c2=O)C1 (configuration not stated)	3.98µM*[single pt active]	-13.2%	>57	12.9%
CC1(C)[C@@H]2CC[C@]1(C)CN(CCC[N+](C)(C)C)C2	-5.5%[5.75 µM]	10.0%[8 µM]	>57	-2.8%[5.75 µM]
CCCN1C(=O)c2cc(C(=O)NCCc3cccc(C)c3)ccc2C1O (configuration not stated)	3.98µM*[single pt active]	?	>57	17.0%
Cc1ccc(C2(c3ccc(C)c(O)c3C)CCN(C)CC2)c(C)c1O	-0.9%[5.75 µM]	-3.2%[8 µM]	>57	-4.4%[5.75 µM]
O=C(Nc1cccc(-c2nc3ccccc3[nH]2)c1)c1cccc(NC(=O)c2ccco2)c1	-17.2%	15.8µM*	.	-6.4%
C[C@@]12CC[C@H](O)C[C@@H]1CC[C@H]1[C@H]2C[C@@H](O)[C@]2(C)[C@@H](C3=CC(=O)OC3)CC[C@@]12O	-10.2%	?	>11.4	7.4%
Cn1c(=O)c2[nH]c(COCc3nc4c([nH]3)c(=O)n(C)c(=O)n4C)nc2n(C)c1=O	-0.2%[5.75 µM]	-2.4%[8 µM]	>57	0.2%[5.75 µM]
COC(=O)C1=C2N(Cc3ccccc3)C(C)=C(C(=O)OC)C(c3ccccc3)N2C(=O)[C@](O)(C(=O)OC)C1 (some centres not stated)	.	1.5%[8 µM]	.	.
COc1ccc(Nc2nc(N3CCCC3)nc3ccccc23)c(OC)c1	53.6%	12.6µM*	>57	-1.4%
Cn1c(Cn2c(=O)sc3ccccc32)nnc1SCC(=O)Nc1cccc(Cl)c1	8.2%	7.2%	>57	22.8%
CN1CCN([C@@H]2Cc3ccccc3Sc3ccc(Cl)cc32)CC1	62.8%	?	>57	-0.2%
Cc1nc2cnc(N(C)C)nc2n(-c2ccccc2)c1=O	11.6%	-18.4%	>57	2.6%
O=C1c2ccccc2C(O)N1c1ccc(Cl)cc1 (configuration not stated)	-8.1%	-13.5%	>57	7.4%
CCCS(=O)(=O)NCCc1csc(-c2cccnc2)n1	17.1%	-1.7%	>57	10.7%
CCCCn1c(=S)[nH]c2c(oc3ccc(Cl)cc32)c1=O	6.31µM*	22.0%	>57	1.0%
COc1ccc(-c2oc3cc(OC)c(OC(C)=O)c(OC)c3c(=O)c2OC)cc1OC(C)=O	17.6%	?	37*	0.2%
CCCOC(=O)C1C2C=CC3(CN(c4ccc(Cl)c(F)c4)C(=O)C13)O2 (configuration not stated)	?	-15.2%	>57	13.2%
Oc1ccc(Br)cc1/C=N/n1cnc2ccccc21	15.8µM*[single pt active]	-31.2%	>57	0.3%
SMILES	AmpC nodet inh	Anthrax LT inh	SmPrx2 inh	AmpC det inh
CCn1cc(C(=O)NCc2ccc(Cl)cc2)c(=O)c2cc(S(=O)(=O)N3CCOCC3)ccc21	3.98µM*[single pt active]	-17.1%	>57	14.0%
O=C1OC2(c3ccc(O)cc3Oc3cc(O)ccc32)c2c1c(-c1ccccc1)c(-c1ccccc1)c(-c1ccccc1)c2-c1ccccc1	2.51µM*	?	>57	-5.3%[5.75 µM]
Oc1ccc(CNc2ccc(F)cc2)c2cccnc12	10µM*	-5.6%	?	1.3%
CC(C)c1ccc(C2CC(=O)N3CN(C)CSC3=C2C#N)cc1 (configuration not stated)	3.98µM*[single pt active]	-8.4%	>57	11.1%
CCn1cc(C(=O)NCC2CCCO2)c(=O)c2cc(S(=O)(=O)N(C)C)ccc21 (configuration not stated)	3.98µM*[single pt active]	3.6%	>57	12.8%
N=C1CCC[C@@H]1C(=S)SCCC(N)=O	0.4%[5.75 µM]	-2.9%[8 µM]	>57	-1.0%[5.75 µM]
Nc1ccc(O)c(-c2nc3ccccc3s2)c1	0.398µM*	?	>57	7.0%
O=C1CCc2cc(S(=O)(=O)N3CCN(C(=O)c4ccco4)CC3)ccc2N1	-8.4%	12.4%	>57	-0.2%
Cn1c(Cn2c(=O)sc3ccccc32)nnc1SCC(=O)Nc1ccc(Cl)cc1	3.98µM*[single pt active]	7.8%	>57	11.5%
COCCNC(=O)CS(=O)Cc1nc(-c2ccc(OC)cc2)oc1C (configuration not stated)	3.16µM*	-5.9%	>57	11.9%
CCCCSCCCNC(=O)CS(=O)Cc1nc(-c2cccc(C)c2)oc1C (configuration not stated)	107.2%	2.8%	>57	-3.0%
CSc1nnc(Cc2cc(=O)[nH]c(=O)[nH]2)n1-c1cccc(C)c1	-16.1%	-5.9%	>57	6.6%
Oc1ccc(Cl)cc1-c1cc(-c2ccccc2)n[nH]1	3.98µM*[single pt active]	?	>57	18.7%
COc1ccc(S(=O)(=O)N(CCCN2CCCC2=O)Cc2cc3c(C)cc(C)cc3[nH]c2=O)cc1	177.5%	3.6%	20.4*	1.3%
CO[C@H]1COC(=O)[C@@H](Cc2ccccc2)NC(=O)[C@@H](C)COC(=O)C/C=C\[C@@H]1C	.	-5.3%[8 µM]	.	.
CC(C)N(C)C	-5.7%	-8.7%	.	9.9%
C=C(C)C(=O)OCC(C)O (configuration not stated)	31.5%	-1.2%	.	7.0%
CCC1CCCCN1S(=O)(=O)c1ccc(C(=O)Nc2nnc(-c3cccs3)o2)cc1 (configuration not stated)	12.6µM*	?	>57	-7.7%
CCOC(=O)C1CCCN(c2c(NCc3ccco3)c(=O)c2=O)C1 (configuration not stated)	3.98µM*[single pt active]	3.4%	>57	13.7%
CSc1nc2nc(C)cc(-c3ccccc3)n2n1	11.6%	5.1%	>57	-5.6%
CC1(C)S[C@@H]2[C@H](NC(=O)C3(N)CCCCC3)C(=O)N2[C@@H]1C(=O)O	0.01µM*	-27.1%[8 µM]	>57	0.01µM*
CC1(C)S[C@@H]2[C@H](NC(=O)[C@H](C(=O)O)c3ccsc3)C(=O)N2[C@H]1C(=O)O	3.98µM*	0.1%[3.58 µM]	>57	5.01µM*
CCOC(=O)C(C(C)=O)c1c(Br)c(O)c(O)c2c(C(=O)c3ccc(C)cc3)coc12 (configuration not stated)	6.31µM*	?	>57	-3.0%
COc1ccc(Br)cc1C1CC(=O)N2CN(C)CSC2=C1C#N (configuration not stated)	3.98µM*[single pt active]	-11.8%	>57	13.1%
CCOC(=O)Cn1c(=O)oc2cc(S(=O)(=O)NCCCc3ccccc3)ccc21	0.316µM*[single pt active]	?	>57	12.8%
Cc1cccc(Cl)c1NC[C@H](O)CN1CCN(C)CC1	-4.0%[5.75 µM]	-11.2%[8 µM]	>57	-3.7%[5.75 µM]
CC(=O)Nc1ccc(C2NC(C(=O)O)CCC2C)cc1 (configuration not stated)	.	0.4%[8 µM]	.	.
